Results: PubChem BioAssay AID1159580 (chemical genetic matrix, 2015)
The campaign covered roughly 5,500 compounds. About 2,000 (36%) were called active. Not shown: some 18% with an inconclusive outcome. No stated cut-off is given here; in the data, active means normalized growth mostly below about 0.91 (no sharp cut-off); inconclusive means no clear call, values can overlap the other calls; inactive means mostly above about 0.92. Some of the results follow.

Assay: chemical genetic growth profiling, strain panel (AID 1159580);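 further: tested at 20 µM; growth read once vehicle control cultures reached saturation at 30 °C; 1 = growth at the plate median or of vehicle wells; lower values mean less growth of the strain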
Conditions: S. cerevisiae deletion strains, growth OD

Measured: normalized growth

O=C(Nc1ccc(F)cc1F)c1cc(Cl)ccc1O
inactive: locus YAR019C, strain CDC15, hits give low values 0.935 | locus YBL105C, strain PKC1, hits give low values 0.933 | locus YBR135W, strain CKS1, hits give low values 0.943 | locus YBR136W, strain MEC1, hits give low values 0.94 | locus YBR160W, strain CDC28, hits give low values 0.945 | locus YDL017W, strain CDC7, hits give low values 0.935 | locus YDL028C, strain MPS1, hits give low values 0.937 | locus YDL101C, strain DUN1, hits give low values 0.979 | locus YDL108W, strain KIN28, hits give low values 0.936 | locus YDL132W, strain cdc53, hits give low values 0.97 | locus YDL214C, strain PRR2, hits give low values 0.876 | locus YDR052C, strain DBF4, hits give low values 0.926 | locus YDR054C, strain cdc34, hits give low values 0.928 | locus YDR226W, strain ADK1, hits give low values 0.931 | locus YDR477W, strain SNF1, hits give low values 0.947 | locus YER123W, strain YCK3, hits give low values 0.864 | locus YER133W, strain GLC7, hits give low values 0.9 | locus YFL009W, strain cdc4, hits give low values 0.923 | locus YFL029C, strain CAK1, hits give low values 0.941 | locus YFR003C, strain YPI1, hits give low values 0.929 | locus YFR019W, strain FAB1, hits give low values 0.933 | locus YFR028C, strain CDC14, hits give low values 0.925 | locus YGR040W, strain KSS1, hits give low values 0.952 | locus YGR052W, strain FMP48, hits give low values 1 | locus YGR092W, strain DBF2, hits give low values 0.683 | locus YHR030C, strain SLT2, hits give low values 0.927 | locus YHR079C, strain IRE1, hits give low values 0.845 | locus YHR082C, strain KSP1, hits give low values 0.989 | locus YHR205W, strain SCH9, hits give low values 0.694 | locus YIL147C, strain SLN1, hits give low values 0.938 | locus YJL095W, strain BCK1, hits give low values 0.877 | locus YJL128C, strain PBS2, hits give low values 0.918 | locus YJL157C, strain FAR1, hits give low values 0.827 | locus YJR016C, strain ILV3, hits give low values 0.939 | locus YJR066W, strain TOR1 (second series), hits give low values 0.952 | locus YJR066W, strain TOR1, hits give low values 1.03 | locus YKL048C, strain ELM1, hits give low values 0.935 | locus YKL067W, strain YNK1, hits give low values 0.884 | locus YKL101W, strain HSL1, hits give low values 0.961 | locus YKL193C, strain SDS22, hits give low values 0.941 | locus YKL203C, strain TOR2, hits give low values 1.03 | locus YLR113W, strain HOG1, hits give low values 0.98 | locus YLR133W, strain CKI1, hits give low values 0.889 | locus YLR403W, strain SFP1, hits give low values 0.708 | locus YML070W, strain DAK1, hits give low values 0.936 | locus YMR001C, strain CDC5, hits give low values 0.94 | locus YMR205C, strain PFK2 (second series), hits give low values 0.901 | locus YMR277W, strain FCP1, hits give low values 0.952 | locus YNL006W, strain LST8, hits give low values 0.938 | locus YNL020C, strain ARK1, hits give low values 0.84 | locus YNL161W, strain CBK1, hits give low values 0.934 | locus YNL183C, strain NPR1, hits give low values 1.02 | locus YNL207W, strain RIO2, hits give low values 0.944 | locus YNL222W, strain SSU72, hits give low values 0.939 | locus YNL307C, strain MCK1 (second series), hits give low values 0.857 | locus YOL078W, strain AVO1, hits give low values 0.939 | locus YOL136C, strain PFK27, hits give low values 0.909 | locus YOR061W, strain CKA2, hits give low values 0.89 | locus YOR119C, strain RIO1, hits give low values 1.01 | locus YOR231W, strain MKK1, hits give low values 0.996 | locus YOR329C, strain SCD5, hits give low values 0.939 | locus YPL031C, strain PHO85, hits give low values 0.928 | locus YPL153C, strain RAD53, hits give low values 0.922 | locus YPL204W, strain HRR25, hits give low values 0.915 | locus YPL209C, strain IPL1, hits give low values 0.937 | locus YPL256C, strain CLN2, hits give low values 0.927 | locus YPR025C, strain CCL1, hits give low values 0.945 | locus YPR106W, strain ISR1, hits give low values 0.94 | locus YPR111W, strain DBF20, hits give low values 0.947 | strain NNK1, hits give low values 0.965 | strain TSCII, hits give low values 0.934
